esBAF inh – Bmi1 luciferase reporter increase in mESCs, primary screen, esBAF inhibitor project, mouse ES cells, Bmi1 luciferase knock-in, single point. 24 h; 100% = twice the neutral-well signal. reporter increase, % at 12.5 µM. hit rate 2% among 350,000. AID 602393, 2012; in the data active = activation above about 40%;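 note: a rise in the Bmi1 reporter signal indicates esBAF inhibition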
HSF1 inh – HSF1 inhibitors in luciferase reporter cells, primary screen, cell-based, NIH3T3, luminescence; NIH3T3-HGL HSE-luciferase, MG132-induced, luminescence 8 h; hits give low values; activity change, negative = inhibition, % at 7.5 µM (by protocol); hit rate 0.77% among 300,000;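 active = more than half of replicate wells show activity change below -50%, luminescence cut by over half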;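 note: luciferase reports HSF-1 transcriptional activity via heat shock element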
Vif imaging – HIV Vif self-association inhibitors, primary screen, imaging, HEK293T, single point. HEK293T cells, Vif self-association by quenched fluorescence, 24 h. inhibition, % at 7.49 µM. hit rate 0.35% among 340,000. AID 602346, 2012; in the data active = inhibition above about 50%, passing the limit was not always enough
HSF-1 act – HSF-1 activators, primary screen, NIH3T3-HGL cells, MG132 stress, luminescence, single point; NIH3T3-HGL HSF-1 luciferase reporter, 8 h; 100% = twice DMSO control signal; activation, % at 9 µM; hit rate 1.7% among 300,000;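 active = mean replicate activation of at least 50% with a set share of replicates each reaching 50%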
Each line names hits and unclear results; the compound was inactive in the other large screens. The list is not random: actives were taken first. Their share in the collection is about 3.4%.

Nc1nc(Cl)nc2ccc(Br)cc12	none (no result: esBAF inh)
Cc1cc(C)c2cc(C(=O)N(C)C3CCN(C)CC3)[nH]c2c1	HSF-1 act 55 (no result: esBAF inh)
CCOC(=O)c1cc(OC(=O)c2ccccc2OC)n(-c2ccccc2)n1	Vif imaging 78
COc1ccc(CN2[C@H](CO)[C@H]3c4ccccc4N(C(=O)NC(C)C)C[C@H]32)cc1	none (no result: HSF1 inh, Vif imaging, HSF-1 act)
O=C(COc1ccccc1)NCCSc1ccccc1	esBAF inh 52
O=C(Nc1sc2c(c1C(=O)O)CCC2)c1ccccc1	esBAF inh 53
COc1ccc2c(c1)Cc1sc(NC(=O)c3ccco3)nc1-2	esBAF inh 46.0, HSF-1 act 76.5
CC(C)NC(=O)Nc1ccc2c(c1)C(=O)N([C@@H](C)CO)C[C@H](C)[C@H](CN(C)CC1CCCCC1)OCCCC[C@H](C)O2	none (no result: HSF1 inh, Vif imaging, HSF-1 act)
C[C@@H]1CCCCO[C@H](CN(C)C(=O)CCCN(C)C)[C@H](C)CN([C@H](C)CO)C(=O)c2cc(NC(=O)Nc3cccc4ccccc34)ccc2O1	none (no result: HSF1 inh, Vif imaging, HSF-1 act)
O=C(O)C[C@H]1CC[C@H](NC(=O)Nc2ccccc2)[C@@H](CO)O1	none (no result: HSF1 inh, Vif imaging, HSF-1 act)
O=C(C[C@@H]1C[C@@H]2c3cc(NC(=O)c4ccc5c(c4)OCO5)ccc3O[C@@H]2[C@@H](CO)O1)NCc1ccc(Oc2ccccc2)cc1	none (no result: HSF1 inh, Vif imaging, HSF-1 act)
COC(=O)C[C@@H]1CC[C@H]2[C@@H](COc3ccc(NC(=O)Nc4cc(C)cc(C)c4)cc3C(=O)N2C)O1	none (no result: HSF1 inh, Vif imaging, HSF-1 act)
CCCCCCN(C(=O)CCl)c1ccccc1	HSF1 inh -68
COc1ccc(OCc2nnc(SCC(=O)Nc3ccc(C)cc3)o2)cc1	none
C[C@H]1CN([C@@H](C)CO)C(=O)c2cc(NS(=O)(=O)c3cn(C)cn3)ccc2O[C@@H]1CN(C)Cc1ccc(Cl)c(Cl)c1	none (no result: HSF1 inh, Vif imaging, HSF-1 act)
COc1ccc2cc(C(=O)NCc3ccco3)c(=Nc3ccc(C(=O)O)cc3)oc2c1	HSF1 inh -63 (no result: Vif imaging)
O=C1C2C3C=CC(O3)C2C(=O)N1N=Cc1cccc2ccccc12 (configuration not stated)	esBAF inh 46 (no result: HSF1 inh, HSF-1 act)
c1ccc(Nc2ccccn2)cc1	none
C[C@H]1CN([C@@H](C)CO)C(=O)c2c(c3ccccc3n2C)-c2ccccc2CO[C@H]1CN(C)C(=O)Nc1ccc2c(c1)OCO2	esBAF inh 60.0 (no result: HSF1 inh, Vif imaging, HSF-1 act)
O=C(Nc1ccc(F)c(Cl)c1)c1nsc(Cl)c1Cl	esBAF inh 60
CN=C1S/C(=C\c2cc(C)n(-c3ccccc3F)c2C)C(=O)N1C	HSF1 inh -81.9
CC(=O)c1c(C)[nH]c(C(=O)Nc2ccc(C)cc2Br)c1C	esBAF inh 85.8
C[C@@H]1CN([C@H](C)CO)C(=O)Cc2cc(NC(=O)Cc3cn(C)c4ccccc34)ccc2O[C@@H]1CN(C)S(=O)(=O)c1ccc(Cl)cc1	none (no result: HSF1 inh, Vif imaging, HSF-1 act)
COc1cc(NC(=O)c2cc3ccccc3cc2OC)ccc1NC(=O)c1cccs1	HSF1 inh -58
Cc1ccc(-c2csc(N/N=C/c3ccco3)n2)c(C)c1	esBAF inh 69
Cc1ccc2oc(-c3cccc(NC(=S)NC(=O)c4cccs4)c3)nc2c1	none (no result: esBAF inh)
CC(C)NC(=O)Nc1ccc2c(c1)CC(=O)N([C@@H](C)CO)C[C@H](C)[C@@H](CN(C)Cc1ccc(Oc3ccccc3)cc1)O2	none (no result: HSF1 inh, Vif imaging, HSF-1 act)
CO[C@H]1CN(C)C(=O)c2ccc(NC(=O)C3CC3)cc2OC[C@@H](C)N(Cc2ccc(F)cc2)C[C@H]1C	none (no result: HSF1 inh, Vif imaging, HSF-1 act)
CC(C)CCc1c(O)nc(SCC(=O)N2CCCCCC2)[nH]c1=O	HSF1 inh -74
Cc1[nH][nH]c(=O)c1C=NCc1cccs1	HSF-1 act 68.9
C[C@H]1CN([C@@H](C)CO)C(=O)c2cccc(NS(=O)(=O)c3ccc(Cl)cc3)c2O[C@@H]1CN(C)Cc1ccccc1	none (no result: HSF1 inh, Vif imaging, HSF-1 act)
Cc1cc(/C=C(\C#N)C(=O)NCC2CCCO2)c(C)n1-c1ccc(Cl)cc1 (configuration not stated)	esBAF inh 88
Cc1ccc2c(CN3CCC(C)CC3)cc(=O)oc2c1	esBAF inh 59
O=C(Cc1ccccc1)N/N=C/c1cc(Br)c(Br)o1	HSF-1 act 80.3
CCOC(=O)C1(Cc2ccccc2Cl)CCN(C(=O)c2cnccn2)CC1	esBAF inh 67, HSF-1 act inconclusive
CO[C@H](CN(C)S(=O)(=O)c1ccc(Cl)cc1)[C@@H](C)CN(C(=O)Nc1ccccc1F)[C@H](C)CO	none (no result: HSF1 inh, Vif imaging, HSF-1 act)
Cc1cc(C)n(CC(O)COc2ccc(Cl)cc2)n1 (configuration not stated)	HSF-1 act 50
O=C(O)c1ccccc1NN=C1CCCCC1	esBAF inh 83
CC(=O)Nc1cccc(NC(=O)CSc2nnc(Cc3cccn3C)n2-c2ccc(F)cc2)c1	HSF1 inh -65
CN(CCC1CCCCO1)C(=O)c1cc(COc2ccc(F)cc2F)on1 (configuration not stated)	none
CC(=O)c1sc2nsc(SCCN3CCOCC3)c2c1N	none (no result: esBAF inh)
O=C(Oc1oc(-c2ccco2)nc1C=Nc1ccccc1)c1ccco1	none
CCN(CC(=O)Nc1cccc(OC)c1)CC(=O)Nc1ccc(Br)c(C)c1	HSF-1 act 55
O=C(NCc1cc(F)ccc1F)C1CCC(=O)N(C2CCCCCC2)C1 (configuration not stated)	esBAF inh 48
N#Cc1nc(-c2ccc(Cl)cc2)oc1NCCc1ccccn1	none
O=C(NC1CCCC1)C(c1ccncc1)N(C(=O)c1ccco1)c1ccc(Cl)cc1 (configuration not stated)	HSF-1 act inconclusive
CC(C(=O)Nc1ccc(F)c(F)c1)N1CCN(C)CC1 (configuration not stated)	none
Cn1c(C(=O)NCc2cccs2)cc2oc3ccccc3c21	esBAF inh 52
COc1ccccc1N1CCN(C(=O)Nc2cccc(Cl)c2)CC1	none
CCOC(=O)C1CCCN(C(=O)c2ccc(Cl)c(S(=O)(=O)N3CCCCC3)c2)C1 (configuration not stated)	HSF-1 act 79.1
CCc1cc2c(SCC(=O)O)ncnc2s1	none (no result: Vif imaging)
O=C(NC[C@@H]1[C@H](c2ccccc2)[C@H](CO)N1Cc1ccccn1)C1CC1	none (no result: HSF1 inh, Vif imaging, HSF-1 act)
CN1C(=O)c2cc(NC(=O)c3cccc(F)c3)ccc2OC[C@@H]2O[C@@H](CC(=O)NCc3ccccc3)CC[C@H]21	none (no result: HSF1 inh, Vif imaging, HSF-1 act)
C[C@@H]1CN([C@H](C)CO)C(=O)c2c(c3ccccc3n2C)-c2ccccc2CO[C@H]1CN(C)C(=O)Nc1ccc2c(c1)OCO2	esBAF inh 80.8 (no result: HSF1 inh, Vif imaging, HSF-1 act)
Cc1ccc(Cl)cc1NC(=O)C[n+]1ccc(Cc2ccc([N+](=O)[O-])cc2)cc1	HSF-1 act 65.0 (no result: esBAF inh)
C[C@@H]1CN([C@H](C)CO)C(=O)c2cccc(NC(=O)Nc3ccc(F)cc3)c2O[C@@H]1CN(C)S(=O)(=O)c1cn(C)cn1	none (no result: HSF1 inh, Vif imaging, HSF-1 act)
COc1cccc(CCNC(=O)C2CCC(=O)N(C3CC3)C2)c1OC (configuration not stated)	HSF-1 act 59
Cc1ccc(S(=O)(=O)Nc2ccc3c(c2)CC(=O)N([C@H](C)CO)C[C@H](C)[C@H](CN(C)C(=O)Nc2ccc(F)cc2)O3)cc1	none (no result: HSF1 inh, Vif imaging, HSF-1 act)
O=C(O)c1ccc(/C=C/c2ccc3cccc(O)c3n2)cc1	esBAF inh 104
O=C(Cc1ccc(-c2ccccc2)cc1)Nc1ccccn1	esBAF inh 43
Fc1ccccc1-c1nc(-c2ccc(Cl)cc2)no1	esBAF inh 49
CCOC(=O)c1c(C)[nH]c(C(=O)Nc2ccc(NC(C)=O)cc2)c1C	none (no result: esBAF inh)
O=C(c1cnc(Cc2c[nH]c3ccccc23)c(I)c1)N1CCCCC1	esBAF inh 49 (no result: HSF1 inh, HSF-1 act)
COC(=O)C(C)N1C(=O)S/C(=C/c2cc(C)n(-c3ccccn3)c2C)C1=O (configuration not stated)	none (no result: Vif imaging)
C[C@H](O)C#Cc1cnc2c(c1)C(=O)N([C@H](C)CO)C[C@H](C)[C@@H](CN(C)C(=O)Cc1ccccn1)O2	none (no result: HSF1 inh, Vif imaging, HSF-1 act)
CN(C)Cc1cn(CC[C@@H]2CC[C@H](N)[C@H](CO)O2)nn1	none (no result: HSF1 inh, Vif imaging, HSF-1 act)

From PubChem
